From PubChem BioAssay (NCATS)
Inconclusive results are not listed. Active and inactive are the calls of the source. Calls follow the shape of the dose curve; as a rule, active = well fitted curve in the direction sought with a large enough effect; inconclusive = small, poorly fitted or top-dose-only effect, or another doubt; inactive = no such curve, though single readings can be large; an effect the other way counts as inactive or inconclusive.

Key:
[1] = MultiTox-Fluor Cytotoxicity Assay - LYMP1-002 - Live Cells (AID 955); conditions: LYMP1-002 lymphoblastoid live-cell protease fluorescence viability; series mostly up to 46.1 µM
Outline: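 Human lymphoblastoid LYMP1-002 cells, 2500/well in complete medium, rested 5 hr at 37 C, then exposed to compounds for 16 hr at 37 C. Live-cell protease cleavage of GF-AFC read by fluorescence (Ex/Em 405/510) after 60 min at room temperature; AC50 from Hill fits.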

[2] = MultiTox-Fluor Cytotoxicity Assay - LYMP1-002 - Dead Cells (AID 960); conditions: LYMP1-002 lymphoblastoid cells, dead-cell protease fluorescence; series mostly up to 46.1 µM; also: nearly all actives have a fitted effect of over 60% in size
Outline: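 Human lymphoblastoid cells (LYMP1-002), 2500/well in complete medium, were exposed to compounds for 16 hr at 37 C. Dead-cell protease activity was read as bis-AAF-R110 fluorescence (Ex/Em 485/520), normalized to DMSO and 15 uM tetraoctylammonium bromide; AC50 from Hill fits.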

[3] = MultiTox-Fluor Cytotoxicity Assay - LYMP1-003 - Dead Cells (AID 961); conditions: LYMP1-003 lymphoblastoid cells, dead-cell protease fluorescence; series mostly up to 92.2 µM; also: nearly all actives have a fitted effect of over 70% in size
Outline: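 LYMP1-003 lymphoblastoid, 2500 cells/well, 5 hr settle then 16 hr cpd at 37 C; MultiTox-Fluor reagent 60 min RT; Ex/Em 485/520 dead-cell signal; norm. DMSO = 0%, 15 uM tetraoctylammonium bromide = 100%; Hill AC50.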

[4] = Cell Viability - LYMP1-003 - Assay at 24 hr (AID 963); conditions: LYMP1-003 lymphoblastoid cell viability; series mostly up to 92.2 µM
Outline: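 Human lymphoblastoid LYMP1-003 cells (2500/well) were rested 5 hr at 37 C, then exposed to compounds in complete medium for 24 hr at 37 C. Cellular ATP was quantified by CellTiter-Glo luminescence, and AC50 values came from Hill fits of concentration-response data.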

[5] = Cell Viability - LYMP1-003 - Assay at 40 hr (AID 964); conditions: LYMP1-003 lymphoblastoid viability; series mostly up to 92.2 µM; also: nearly all actives have a fitted effect of over 60% in size
Outline: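 Human lymphoblastoid LYMP1-003 cells, 2500/well in complete medium, rested 5 hr at 37 C, then exposed to compounds for 40 hr at 37 C. Viability read as intracellular ATP by CellTiter-Glo luminescence; AC50 from Hill fits of concentration-response data.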

[6] = Cell Viability - LYMP2-003 (AID 965); conditions: LYMP2-003 lymphoblastoid cell viability; series mostly up to 92.2 µM;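 also: cells exposed to compounds for 24 h before reading; nearly all actives have a fitted effect of over 50% in size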
Outline: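 Seed 2500 lymphoblastoid cells/well; incubate 5 hr, 37 C; add compounds; incubate 24 hr, 37 C; add CellTiter-Glo, 30 min RT; read luminescence. AC50 from Hill fit.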

[7] = Cell Viability - LYMP2-004 (AID 966); conditions: LYMP2-004 lymphoblastoid cell viability, qHTS; series mostly up to 92.2 µM; also: nearly all actives have a fitted effect of over 65% in size
Outline: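 Human lymphoblastoid cells (2500/well) in complete medium were treated with compounds for 24 hr at 37 C, then intracellular ATP was measured by CellTiter-Glo luminescence. AC50 values came from Hill-equation fits of concentration-response data.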

[8] = Cell Viability - LYMP2-005 (AID 967); conditions: LYMP2-005 lymphoblastoid cell viability; series mostly up to 92.2 µM
Outline: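 Acute cytotoxicity is scored as a concentration-dependent drop in intracellular ATP in human lymphoblastoid LYMP2-005 cells after 24 h compound treatment. ATP is quantified by luciferase luminescence, and AC50 is derived by Hill-equation modelling.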

[9] = Cell Viability - LYMP2-009 (AID 968); conditions: LYMP2-009 lymphoblastoid cell viability; series mostly up to 92.2 µM; also: nearly all actives have a fitted effect of over 55% in size
[10] = Cell Viability - LYMP2-013 (AID 970); conditions: LYMP2-013 lymphoblastoid cells viability; series mostly up to 92.2 µM; also: nearly all actives have a fitted effect of over 55% in size
Outline: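 Human lymphoblastoid cells, 2500/well, were preincubated 5 hr at 37 C, then treated with compounds for 24 hr at 37 C in complete medium. Intracellular ATP was read by CellTiter-Glo luminescence; AC50 from Hill-equation fits of concentration-response data.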

[11] = Cell Viability - LYMP2-015 (AID 971); conditions: LYMP2-015 lymphoblastoid cell viability; series mostly up to 92.2 µM; also: nearly all actives have a fitted effect of over 55% in size
Outline: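 Human lymphoblastoid cells (2500/well) in complete medium were preincubated 5 hr at 37 C, then compound-treated 24 hr at 37 C. Intracellular ATP was read by CellTiter-Glo luminescence after 30 min at room temperature; AC50 came from Hill-equation concentration-response fits.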

[12] = Cell Viability - LYMP2-017 (AID 972); conditions: LYMP2-017 lymphoblastoid cell viability; series mostly up to 92.2 µM; also: nearly all actives have a fitted effect of over 55% in size
Outline: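 Human lymphoblastoid cells (2500/well) were seeded in complete medium, held 5 hr at 37 C, then exposed to compounds for 24 hr at 37 C. Intracellular ATP was read by CellTiter-Glo luminescence after 30 min at room temperature, with AC50 values from Hill-equation fits.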

[13] = Cell Viability - LYMP2-019 (AID 973); conditions: LYMP2-019 lymphoblastoid cell line viability; series mostly up to 92.2 µM; also: nearly all actives have a fitted effect of over 55% in size
Outline: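 Human lymphoblastoid cells were seeded at 2500 cells/well, preincubated 5 hr at 37 C, then exposed to compounds for 24 hr at 37 C in complete medium. Intracellular ATP was measured by CellTiter-Glo luminescence; AC50 from Hill fits.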

[14] = Cell Viability - LYMP2-021 (AID 974); conditions: LYMP2-021 lymphoblastoid cells viability; series mostly up to 92.2 µM
Outline: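 Human lymphoblastoid cells (2500/well) were preincubated 5 hr at 37 C, then exposed to compounds for 24 hr at 37 C in complete medium. Intracellular ATP was read by CellTiter-Glo luminescence; AC50 came from Hill-equation fits of concentration-response data.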

[15] = Cell Viability - LYMP2-023 (AID 975); conditions: LYMP2-023 lymphoblastoid cell viability; series mostly up to 92.2 µM
Outline: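 Human lymphoblastoid cells (2500/well) were preincubated 5 hr at 37 C, then exposed to compounds for 24 hr at 37 C in complete medium. Cellular ATP was read by CellTiter-Glo luminescence, and AC50 came from Hill-equation fits.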

[16] = Cell Viability - LYMP2-025 (AID 976); conditions: LYMP2-025 lymphoblastoid cell viability; series mostly up to 92.2 µM
Outline: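 Human lymphoblastoid LYMP2-025 cells (2500/well) were pre-incubated 5 hr at 37 C, then treated with compounds for 24 hr at 37 C in complete medium. Viability was read as intracellular ATP by CellTiter-Glo luminescence; AC50 from Hill fits.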

[17] = Cell Viability - LYMP2-002 (AID 977); conditions: LYMP2-002 lymphoblastoid cell viability, qHTS; series mostly up to 92.2 µM;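 also: compound exposure lasted 24 h at 37 °C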
Outline: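 Human lymphoblastoid LYMP2-002 cells, 2500 per well, exposed to compounds for 24 h at 37 C in complete medium; viability read as intracellular ATP by CellTiter-Glo luminescence, AC50 from Hill fits.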

[18] = Cell Viability - LYMP2-006 (AID 978); conditions: LYMP2-006 lymphoblastoid cell viability, qHTS; series mostly up to 92.2 µM; also: nearly all actives have a fitted effect of over 60% in size
Outline: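 Cells are seeded at 2500 per well and rested 5 hr at 37 C. Compounds are added across a concentration series for 24 hr at 37 C, after which ATP is quantified by luciferase luminescence.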

[19] = Cell Viability - LYMP2-007 (AID 979); conditions: LYMP2-007 lymphoblastoid cell viability; series mostly up to 92.2 µM;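 also: cells exposed to compound for 24 h before reading; nearly all actives have a fitted effect of over 60% in size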
Outline: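 Human lymphoblastoid cells (2500/well) were plated in complete medium, incubated 5 hr at 37 C, then exposed to compounds for 24 hr at 37 C. Intracellular ATP was read by CellTiter-Glo luminescence after 30 min at room temperature; AC50 from Hill fits.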

Measured: Potency

Cc1ncc[nH]1
inactive: all assays above

COC(=O)c1ccccc1O
inactive: all assays above

CCCCO
inactive: all assays above

C/C=C/C=C/C(=O)O
inactive: all assays above

OC[C@H]1O[C@@H]2O[C@H]3[C@H](O)[C@@H](O)[C@@H](O[C@H]4[C@H](O)[C@@H](O)[C@@H](O[C@H]5[C@H](O)[C@@H](O)[C@@H](O[C@H]6[C@H](O)[C@@H](O)[C@@H](O[C@H]7[C@H](O)[C@@H](O)[C@@H](O[C@H]1[C@H](O)[C@H]2O)O[C@@H]7CO)O[C@@H]6CO)O[C@@H]5CO)O[C@@H]4CO)O[C@@H]3CO
inactive: all assays above

NCCN
inactive: all assays above

OB(O)O
not listed: [2]
inactive: all other assays above

Nc1ccc(N=Nc2ccccc2)c(N)n1
inactive: all assays above

NC(N)=O
inactive: all assays above
